PubChem BioAssay (Tox21)
Results filed as inconclusive are left out. Where a call stands in place of a potency, no number is given. Where a structure was tested more than once in an assay, its records may differ in their call. Calls of active or inactive are those of the source. Calls come from the whole dose curve.

Molecular target: Acetylcholinesterase (Homo sapiens) (UniProt P22303)
Assay: Acetylcholinesterase (AChE) small molecule antagonists: colormetric cell-based qHTS assay (AID 1347395); note: nearly all actives have a fitted effect of over 30% in size
Conditions: SH-SY5Y cells AChE activity, colorimetric (Ellman); series mostly up to 115 µM
From the text: National Center for Advancing Translational Sciences [NCATS]
Division of Preclinical Innovation [DPI]
U.S. Environmental Protection Agency [EPA]
National Institutes of Environmental Health Sciences [NIEHS]
National Toxicology Program [NTP]
U.S. Food and Drug Administration [FDA]
Acetylcholinesterase (AChE) is the primary cholinesterase in the body that hydrolyzes a key neurotransmitter, acetylcholine. Inhibition of AChE activity can lead to neurotoxicity. The known inhibitors include organophosphorous pesticides (OP), chemical warfare agents, drugs, and various phytochemicals.
A homogenous cell-based assay using the Amplite Colormetric acetylcholinesterase assay kit (AAT Bioquest, Sunnyvale, CA) was used to evaluate the chemicals in the Tox21 10K library that inhibit AChE activity. The assay uses 5, 5-dithiobis-(2-nitrobenzoic acid) (DTNB) to quantify the thiocholine produced from the hydrolysis of acetylthiocholine by AChE from the SH-SY5Y cells.
Tox21 Assay Protocol Summary:
For the cell-based AChE assay, 2,000 SH-SY5Y cells in 4 uL/well were dispensed into black, clear-bottom 1536-well plates using a Multidrop Combi dispenser (Thermo Scientific, MA). The assay plates were incubated overnight at 37 C to allow cells to attach to the wells, followed by the transfer of 23 nL of compound or DMSO (vehicle control) by a Pintool Station (Wako Automation, CA). The plates were incubated for 30 min at 37 C and 5% CO2, followed by the addition of 4 uL of detection cocktail solution (DTNB, acetylthiocholine) into each well using a Flying Reagent Dispenser (Beckman Coulter, CA) and then 90 min incubation at 37 C.
Potency is the fitted concentration of half-maximal effect.

Acetylcholinesterase (Homo sapiens), sequence (P22303 whole entry, looked up): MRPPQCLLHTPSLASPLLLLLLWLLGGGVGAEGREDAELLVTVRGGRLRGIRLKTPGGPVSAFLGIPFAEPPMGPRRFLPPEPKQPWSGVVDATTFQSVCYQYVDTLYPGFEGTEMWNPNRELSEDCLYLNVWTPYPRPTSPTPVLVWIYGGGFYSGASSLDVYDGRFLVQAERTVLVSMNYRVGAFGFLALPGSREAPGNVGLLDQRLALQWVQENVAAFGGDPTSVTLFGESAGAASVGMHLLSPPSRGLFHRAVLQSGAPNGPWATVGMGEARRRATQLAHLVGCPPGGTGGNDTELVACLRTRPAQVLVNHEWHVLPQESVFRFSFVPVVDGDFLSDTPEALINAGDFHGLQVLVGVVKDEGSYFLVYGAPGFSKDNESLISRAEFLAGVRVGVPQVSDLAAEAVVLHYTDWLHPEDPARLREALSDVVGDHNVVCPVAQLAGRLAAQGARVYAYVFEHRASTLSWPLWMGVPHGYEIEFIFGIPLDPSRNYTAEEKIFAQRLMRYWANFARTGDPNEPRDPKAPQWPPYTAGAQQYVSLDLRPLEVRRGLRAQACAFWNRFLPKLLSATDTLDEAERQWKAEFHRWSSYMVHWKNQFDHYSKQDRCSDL

SMILES | Potency | outcome | activity, negative = inhibition
CCN1CCCC1CN (stereo not given) | inactive |  | 
CC(=O)OC(C)OC(C)=O | inactive |  | 
CCCCCCCCCCCCCCCCCCO | inactive |  | 
CCCCNCC | inactive |  | 
C=C(C)C(=O)OCCCCCCOC(=O)C(=C)C | inactive |  | 
NCCc1ccn[nH]1 | inactive |  | 
CCn1cc(C(=O)O)c(=O)c2ccc(C)nc21 | inactive |  | 
COc1cc([N+](=O)[O-])ccc1N | inactive |  | 
C/C=C(/C(=C/C)c1ccc(O)cc1)c1ccc(O)cc1 | inactive |  | 
OCC1CC=CCC1 (stereo not given) | inactive |  | 
Clc1cc(Cl)c(Cl)c(Cl)c1Cl | inactive |  | 
CC(C)COC(=O)c1ccc(N)cc1 | inactive |  | 
CC(=O)OC(C)c1ccccc1 (stereo not given) | inactive |  | 
Nc1cccc(O)c1 | inactive |  | 
O=C(O)CCCCCCCCCC(=O)O | inactive |  | 
CO[C@@]1(NC(=O)CSC[C@@H](N)C(=O)O)C(=O)N2C(C(=O)O)=C(CSc3nnnn3C)CS[C@@H]21 | inactive |  | 
CN1CCCC1=O | inactive |  | 
N#CCc1ccc(Cl)cc1Cl | inactive |  | 
CCCCc1nc2cccnc2n1Cc1ccc(-c2ccccc2-c2nnn[nH]2)cc1 | inactive |  | 
OCCOc1ccc(OCCO)cc1 | inactive |  | 

SMILES | Potency | outcome | activity, negative = inhibition
C/C=C/C=C/CO | inactive |  | 
C=CCOCC(O)CCl (stereo not given) | inactive |  | 
C=CC(=O)OCCCCCCCCCC | inactive |  | 
COC(=O)/C=C\C(=O)OC | inactive |  | 
CCCCC(CC)COC(=O)COc1ccc(Cl)cc1C (stereo not given) | inactive |  | 
COc1ccc(C(=O)c2cccc(O)c2)c(OC)c1 | inactive |  | 
CCCCOCC(C)OCC(C)O (stereo not given) | inactive |  | 
CCOC(=O)c1cccc(N)c1 |  | inactive | 
CN(C/C=C/C#CC(C)(C)C)Cc1cccc2ccccc12 | inactive |  | 
FC(F)(F)c1ccccc1Cl | inactive |  | 
CN1C(CCl)Nc2cc(Cl)c(S(N)(=O)=O)cc2S1(=O)=O (stereo not given) | inactive |  | 
Cc1ccc2nc3sc(=O)sc3nc2c1 |  |  | -0.0538% [at 23.6 µM] (inactive)
Cn1c(=O)c2c(ncn2CC2OCCO2)n(C)c1=O | inactive |  | 
Nc1nc(=S)c2[nH]cnc2[nH]1 | 21.9 µM (active) and inactive |  | 
CC(C(=O)O)c1ccc(-c2ccccc2)c(F)c1 (stereo not given) | inactive |  | 
CCOC(C)OCC | inactive |  | 
Cc1ccccc1C(=O)Nc1ccc(C(=O)N2CCCC(O)c3cc(Cl)ccc32)c(C)c1 (stereo not given) | inactive |  | 
CCc1cccc(C)c1N(C(=O)CS(=O)(=O)O)C(C)COC (stereo not given) | inactive |  | 
OC[C@H](Cc1cccc(O)c1)[C@H](CO)Cc1cccc(O)c1 | inactive |  | 
Cc1ccc(C=O)cc1C | inactive |  | 
